High-throughput results from PubChem.
BoNT-F LC inh: blocks Botulinum neurotoxin F light chain protease | 0.22% of 360,000 active | Multiplex microsphere protease cleavage assay, flow cytometry | inhibition, % at 10 µM; in the data active = inhibition above about 35%, passing the limit was not always enough; inconclusive = no clear call, values can overlap the other calls; also: plate controls were buffer without enzyme for full effect and enzyme alone for no effect
Autofluor counter: flagged as autofluorescent in microsphere protease counterscreen; compound autofluorescence counterscreen, microsphere flow cytometry; hits give high values; fluorescence intensity (concentration not given with the values); 3.1% of 360,000 active; AID 624483; in the data active = fluorescence intensity above about 16000; inconclusive = no clear call, values can overlap the other calls
Anthrax LF prot: anthrax lethal factor protease inhibition. P15917. multiplex microsphere protease cleavage assay, LF. inhibition, % at 10 µM. 0.12% of 360,000 active; also: plate controls were buffer without enzyme for full effect and enzyme alone for no effect
Target sequence (P15917 whole entry, looked up): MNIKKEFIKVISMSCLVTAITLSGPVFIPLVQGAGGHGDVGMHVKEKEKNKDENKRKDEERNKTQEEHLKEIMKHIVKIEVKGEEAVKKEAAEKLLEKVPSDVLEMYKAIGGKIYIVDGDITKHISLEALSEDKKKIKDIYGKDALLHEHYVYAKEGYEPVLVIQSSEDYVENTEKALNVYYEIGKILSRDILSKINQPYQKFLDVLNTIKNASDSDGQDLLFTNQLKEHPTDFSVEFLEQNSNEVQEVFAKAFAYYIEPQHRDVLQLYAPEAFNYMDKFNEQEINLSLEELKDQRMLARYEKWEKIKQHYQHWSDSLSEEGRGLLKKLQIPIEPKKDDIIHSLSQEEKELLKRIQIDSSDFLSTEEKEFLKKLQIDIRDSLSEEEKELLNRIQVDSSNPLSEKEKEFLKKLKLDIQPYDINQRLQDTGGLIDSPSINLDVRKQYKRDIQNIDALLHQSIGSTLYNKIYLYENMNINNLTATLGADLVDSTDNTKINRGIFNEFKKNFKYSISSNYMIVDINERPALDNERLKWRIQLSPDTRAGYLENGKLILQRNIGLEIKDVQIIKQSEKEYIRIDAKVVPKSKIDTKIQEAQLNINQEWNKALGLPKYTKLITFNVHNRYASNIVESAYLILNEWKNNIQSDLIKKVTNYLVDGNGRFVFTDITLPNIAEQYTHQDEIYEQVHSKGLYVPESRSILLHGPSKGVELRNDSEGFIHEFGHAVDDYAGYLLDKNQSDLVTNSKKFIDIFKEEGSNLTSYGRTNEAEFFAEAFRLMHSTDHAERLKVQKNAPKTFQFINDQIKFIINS
BoNT-A LC inh2: inhibitors of Botulinum neurotoxin A light chain protease | AID 588499 | multiplex microsphere protease substrate cleavage, flow cytometry | 0.17% of 360,000 active | inhibition, % at 10 µM; also: plate controls were buffer without enzyme for full effect and enzyme alone for no effect
An asterisk follows results filed as active; u = inconclusive. Compounds with a hit are over-represented: about 3.5% of the library has one in this group of screens. Rule as the data show it, unless noted: active = inhibition above about 30%; inconclusive = no clear call, values can overlap the other calls; inactive = below that.

SMILES	BoNT-F LC inh	Autofluor counter	Anthrax LF prot	BoNT-A LC inh2
O=C(CCCNS(=O)(=O)c1cccc2nsnc12)N1CCCCC1	-12.7	4308	-1.2	-0.1
O=C1C(Cl)=C(NC2CCCCC2)C(=O)N1Cc1ccccc1	-0.6	4593	-9.2	-1.1
CC(C(=O)N=c1sc2ccccc2n1C)N1C(=O)C2CC=CCC2C1=O (centres undefined)	2.8	21549*	-0.9	3.3
COc1cccc(CNC(=O)c2nnn(CC(=O)Nc3cccc(C)c3)c2N)c1	-1.5	5748	-2.5	0.3
COc1ccc(NC2=Nc3ccccc3N3C2=Nc2c(c(C)nn2-c2ccc(C)cc2)C3c2cccnc2)cc1 (centres undefined)	43.9*	15892	60.1*	u
CCS(=O)(=O)c1ccc2oc(SCC(=O)NC3CCCC(C)C3C)nc2c1 (centres undefined)	-4.4	2827	-5.5	-0.2
C=CCn1c(N2CCN(c3ccc(OC)cc3)CC2)nc2c1c(=O)[nH]c(=O)n2C	-1.7	4110	4.5	0.7
C=C(C)C1CC=C(C)/C(=N/NC(=O)COc2cccc(C)c2)C1 (centres undefined)	-7.6	17668*	-3.0	-3.2
Cc1c2cnn(CC(=O)NCCCN3CCCCC3C)c(=O)c2c(C)n1Cc1ccccc1 (centres undefined)	-18.2	18388*	-23.8	0.8
COc1ccc(/C=N/OC/C(O)=C(\C#N)c2nc3ccccc3[nH]2)cc1	0.7	22111*	0.4	3.6
O=C(CCC1CCCCC1)NNC(=O)c1cnccn1	-9.4	9736	-2.6	-1.5
NC(=O)CC(NC(=O)Cc1ccc(Cl)cc1)c1ccc(N2CCC(Cc3ccccc3)CC2)c([N+](=O)[O-])c1 (centres undefined)	-6.7	3006	-1.3	-0.4
CCOC(=O)C1=C(CCc2ccccc2)NC(=O)NC1c1ccc(Br)cc1 (centres undefined)	2.7	3550	-3.8	0.1
O=C(NCc1cccs1)c1ccc2nc([C@@H]3O[C@H](CO)[C@H](O)[C@H](O)[C@H]3O)[nH]c2c1	-10.3	4031	-2.1	-0.7
CCCn1nc(NC(=O)C2CCCO2)c2cc3cc(C)ccc3nc21 (centres undefined)	-1.5	21148*	-1.1	-0.3
Cc1ccc(N(C(C)C(=O)N2CCCCC2)S(C)(=O)=O)cc1C (centres undefined)	4.0	22154*	2.2	1.7
CS(=O)(=O)N(CC(=O)N1CCC(C(N)=O)CC1)c1ccc(Oc2ccccc2)cc1	-7.1	2980	0.4	-0.7
Cc1cccc(C)c1NC(=O)CSc1nc2ccccc2c(=O)[nH]1	-1.3	22821*	-0.3	u
CC(=O)Nc1ccc(NC(=O)C(C)OC(=O)CCC2CCCC2)cc1 (centres undefined)	-0.3	u	3.8	-1.3
Cc1cc(NCCN2CCOCC2)n2nc(C)c(-c3ccccc3)c2n1	-27.5	4901	-3.9	-0.1
Cc1nnc(NC(=O)Cc2ccc(OCc3c(C)noc3C)cc2)s1	-5.4	17361*	0.3	-2.3
Cc1ccc(Sc2nnc(Cc3ccccc3)c3ccccc23)cc1	-0.4	22795*	-5.1	u
Cc1ccc(Nc2nc3ccccc3n3nnnc23)cc1	-5.8	4022	-5.8	-0.3
Cc1oc(C(=O)O)cc1COc1ccc2c3c(c(=O)oc2c1C)CCC3	-4.9	16185*	0.2	-0.4
Cc1ccc(/C=C2\CCC3=C2OC(N)=C(C#N)C3c2ccc(C)cc2)cc1 (centres undefined)	41.5*	10272	5.5	6.8
SMILES	BoNT-F LC inh	Autofluor counter	Anthrax LF prot	BoNT-A LC inh2
CCc1cc2c(=O)c(-c3nc4ccccc4n3C)c(C)oc2cc1OC(C)=O	-9.1	5761	-3.0	-0.6
O=C(NC1CCCC1)C(c1ccccn1)N(Cc1ccc(F)cc1)C(=O)c1csnn1 (centres undefined)	-15.3	4108	9.4	-3.0
O=C(NC12CC3CC(CC(C3)C1)C2)c1cncc(O)c1	-0.8	20010*	-0.1	0.6
O=[N+]([O-])c1ccc(/C=N/n2cnc3ccccc32)s1	15.7	9692	11.6	14.8
COc1ccccc1OCC(=O)Nc1ccncc1	u	3929	-8.5	3.1
Clc1ccc(OCc2nnc(-c3ccccc3Br)o2)cc1	-0.5	16365*	-6.2	0.2
CCOC(=O)CC1(NC(=O)c2cc(COc3cccc(OC)c3)on2)CCCCC1	-0.5	5643	0.9	-1.1
COc1ccccc1C(O)c1ncc(-c2cccc(C(F)(F)F)c2)[nH]1 (centres undefined)	-3.8	3490	-4.9	-0.1
Cc1ccccc1OC1C(=O)N(Cc2ccc3c(c2)OCO3)C1c1sccc1C (centres undefined)	4.3	22460*	-3.1	u
CCOC(=O)C1=C(C)NC(C)=C(C(=O)OC)C1c1ccco1 (centres undefined)	12.2	6678	-1.0	0.0
CCN1C(=O)N[C@@H](c2cccs2)C(C(=O)OC)=C1C	1.4	4040	3.9	0.2
CC(C#Cc1ccc2c(c1)COc1c3ccccc3nn1-2)OC(C)(C)C (centres undefined)	-8.7	4267	-7.8	-1.1
CCCc1cc(-c2n[nH]c(C)c2-c2ccc(C(=O)OCC)o2)c(O)cc1O	-3.1	19356*	-9.0	1.9
O=C(Nc1ccccc1Cl)c1ccc(=O)[nH]n1	24.0	3985	11.0	-2.6
O=C(Nc1ccc(S(=O)(=O)Nc2ncccn2)cc1)c1ccccc1	6.4	3507	0.2	-1.4
CCc1ccccc1NC(=O)C1CCN(c2cnccn2)CC1	2.3	3636	-5.4	2.9
O=C(NCc1nc2ccccc2[nH]1)c1cccc(S(=O)(=O)N2CCOCC2)c1	-1.3	22223*	0.9	0.4
CNc1nc2c(c(=O)n(C)c(=O)n2C)n1CCCc1ccccc1	u	4142	-3.9	-2.4
Cc1ccsc1C(=O)OCc1nc2ccccc2c(=O)[nH]1	10.2	19317*	-3.2	9.0
C=CCn1c(CCNC(=O)c2cccs2)nnc1SCC(=O)Nc1cccc(Cl)c1C	-2.8	20193*	0.7	u
Cc1ccsc1C1Nc2ccc3ncccc3c2C2=C1C(=O)CC(C)(C)C2 (centres undefined)	-0.9	16347*	0.3	u
CCn1cc(/C=C(\NC(=O)c2ccccc2)C(=O)NCCCN2CCOCC2)c2ccccc21	10.2	5111	0.5	2.3
O=C(N/N=C/c1ccco1)c1cnccn1	-7.1	6210	-2.8	-0.9
COc1cc(OC)cc(C(=O)Nc2cccc(NC(=O)c3ccccc3)c2)c1	13.1	3674	8.4	3.1
O=C(Nc1ccc(F)cc1)C1CCN(c2nnnn2-c2ccccc2)CC1	1.4	19751*	2.3	u
SMILES	BoNT-F LC inh	Autofluor counter	Anthrax LF prot	BoNT-A LC inh2
CC(C(=O)c1ccc(Br)cc1)[n+]1cccc2ccccc21 (centres undefined)	u	16961*	-7.7	-4.5
COC(=O)CSc1nc(C)cc(C)n1	-4.3	4901	-3.2	-0.9
Cc1cc(C(=O)CSc2nnc(-c3ccccc3)n2C)c(C)n1C	-2.9	22200*	-13.2	-0.5
Cc1cc(NC(=O)CSc2nnc(CNc3cccc(C(F)(F)F)c3)n2Cc2ccco2)no1	-6.5	17703*	-4.0	-3.2
Cc1ccc(OCC(=O)N2CCN(c3nnc(-c4ccccc4)c4ccccc34)CC2)cc1	8.7	9134	-6.4	0.0
Cc1ccc(S(=O)(=O)Nc2cc(=O)[nH]c(SCC(=O)Nc3cccc(C(F)(F)F)c3)n2)cc1	-53.7	3088	2.7	-8.6
CCOC(=O)C(Sc1nnc(-c2ccncc2)o1)C(C)=O (centres undefined)	-3.8	16214*	-2.4	0.1
CCOC(=O)c1ccc(NC(=O)N2CCN(S(C)(=O)=O)CC2)cc1	-5.9	17414*	-5.9	-3.4
COc1ccc(NCC(=O)Nc2ccc(C#N)cc2)cc1Cl	-3.6	22730*	-0.6	1.2
CCOC(=O)N1CCC(NC(=O)CCc2c(C)nc3ncnn3c2C)CC1	0.7	22017*	-0.6	u
O=C(CSc1nc(C2CC2)nc2ccccc12)N1c2ccccc2Sc2ccccc21	0.7	22153*	-0.7	2.1
CCOC(=O)c1cccc(NC(=O)/C=C/c2cccc([N+](=O)[O-])c2)c1	2.5	19203*	-0.6	0.5
